# MCF10A rerep: A quantitative high throughput screen for small molecules that induce DNA re-replication in MCF 10a normal breast cells; MCF 10A DNA re-replication, Hoechst nuclear intensity, 48 h; Potency, µM (titrated, usually from 46.1 µM), without a hit: at the highest dose activity, positive = re-replication, actives largely listed as activators; actives 2.9% (n = 350,000); AID 624296, 2012; note: potency is the fitted concentration of half-maximal effect; % of control where 0% means no effect; nearly all actives have a fitted effect of over 50% in size
# SW480 rerep: A quantitative high throughput screen for small molecules that induce DNA re-replication in SW480 colon adenocarcinoma cells | SW480 DNA re-replication, Hoechst DNA content imaging, 48 h | Potency, µM (highest dose often 46.1 µM), for inactives: at the highest dose re-replication activation, hits mostly activators | actives 1.8% (n = 340,000); note: potency is the fitted concentration of half-maximal effect; % of control where 0% means no effect; nearly all actives have a fitted effect of over 55% in size
#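 Per well, 250 cells were exposed to pinned compound for 48 hr. Nuclear DNA was visualised with Hoechst (40 min, 37 C) and total object intensity recorded by fluorescence scanning.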
# IL1B secr inh: qHTS for Inhibitors of Inflammasome Signaling: IL-1-beta AlphaLISA Primary Screen. THP-1 LPS/ATP IL-1B secretion, AlphaLISA, 16 h; hits give low values. activity change, % at 57.5 µM. actives 4.7% (n = 360,000); in the data active = activity change below about -50%; inconclusive = mostly about -30% to -49%; note: % is set by controls: 0 for no effect and ±100 for the full control effect
#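 Secreted IL-1B measured by AlphaLISA bead assay after 16 h compound exposure of THP-1 cells; compounds (final up to 57.5 uM) added 1 h before LPS (250 ng/mL) and ATP (1.25 mM) stimulation; lower signal means less secretion.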
# S2 tox: Viability Counterscreen for Primary qHTS for Inhibitors of ATXN expression. actives 0.49% (n = 400,000). Potency, µM (titrated, usually from 56.7 µM), actives largely listed as cytotoxic. S2 cells (HEK-293 line with an ATXN2-luciferase reporter) viability, CellTiter-Fluor protease fluorescence, 24 h. AID 651635, 2014; note: potency is the fitted concentration of half-maximal effect; nearly all actives have a fitted effect of over 40% in size
# PINK1 modulator: A Quantitative High throughput Screen to Identify Chemical Modulators of PINK1 Expression; PINK1 immunofluorescence, high-content cytometry, 24 h; Potency, µM (highest dose often 76.6 µM), for the others: at the highest dose activation (PINK1 increase), actives largely listed as activators; actives 0.2% (n = 410,000); AID 624263, 2012; active = well fitted activation curve with a large enough effect; inconclusive = small, poorly fitted or top-dose-only effect; cell line not stated here; note: potency is the fitted concentration of half-maximal effect; % of control where 0% means no effect; nearly all actives have a fitted effect of over 65% in size
#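 PINK1 protein level read as immunofluorescence by microplate cytometer in a fixed, stained stable cell line after 24 h exposure to five compound concentrations, with CCCP as control.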
# ATXN2 expr inh: Primary qHTS for Inhibitors of ATXN expression | actives 0.72% (n = 360,000) | Potency, µM (doses to about 57 µM), without a hit: at the highest dose activity change, negative = inhibition, hits mostly inhibitors | HEK-293 ATXN2-luciferase reporter, luminescence, 24 h | AID 1745845, 2022; note: potency is the fitted concentration of half-maximal effect; % is set by controls: 0 for no effect and ±100 for the full control effect; nearly all actives have a fitted effect of over 55% in size
#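 qHTS (up to 57 uM final) was run with 24 h compound exposure of reporter cells at 37 °C. Each well was multiplexed: SteadyGlo luminescence measured ATXN2-luciferase expression after a fluorogenic Gly-Phe-AFC viability readout (25 uM final).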
# Starred values were filed as active, the others as inactive; i = inactive; ? = inconclusive; . = not tested or not shown; [ ] = another dose, or the depositor's remark. This is a sample that favours compounds with a hit; in the whole collection about 7.1% have one here. Unless noted, calls come from the whole dose curve; as a rule, active = well fitted curve in the direction sought with a large enough effect; inconclusive = small, poorly fitted or top-dose-only effect, or another doubt; inactive = no such curve, though single readings can be large; an effect the other way counts as inactive or inconclusive.
SMILES,MCF10A rerep,SW480 rerep,IL1B secr inh,S2 tox,PINK1 modulator,ATXN2 expr inh
CCC1CCCCN1CCN1C(=O)C2C(C(=O)Nc3ccc(OC)cc3)C3C=CC2(O3)C1C(=O)NC1CCCCC1 (configuration not stated),9.2µM*,17%,?,i,-1%,-8%
CCOC(=O)c1c(NC(=O)c2cc(=O)c3c(C)cc(C)cc3o2)sc2c1CCC2,.,.,.,i,32µM*,2%
CCCCOc1ccc(C(=O)N(Cc2ccc(N(C)C)cc2)Cc2ccco2)cc1,.,.,.,.,-1%,.
Cc1cc(C)n(-c2nc(NCc3cccnc3)c3c4c(sc3n2)COC(C)(C)C4)n1,2%,8%,?,i,2%,14%
COc1cnc(-c2ccccn2)nc1N(C)C,13%,18µM*,-58*,?,-2%,16µM*
COc1ccc(N(C(=O)/C=C\C(=O)Nc2ccc(C)cc2)C(C(=O)NCc2ccco2)c2ccc(C)cc2)cc1 (configuration not stated),.,.,.,.,-1%,.
COc1cc(CNCCNC(=O)c2nonc2N)ccc1OCc1ccc(Cl)cc1,?,0%,-95*,i,-1%,-17%
CN(C)c1cccc(/C=C(\C#N)c2ccccc2)c1,?,?,-5,i,9%,.
Cc1nn(C)c2ncc(C(=O)c3cc(F)ccc3O)cc12,-5%,3%,-17,i,4%,6%
O=C(Nc1cccc(S(=O)(=O)NCc2ccco2)c1)c1cc(-c2ccc(F)cc2)nc2ccccc12,14%,?,-77*,?,2%,?
Cc1cc2n(n1)CCC(=O)N2Cc1ccc(C(=O)Nc2cccc(C(F)(F)F)c2)cc1,.,.,.,i,2%,0%
CCc1ccccc1NC(=O)C1CCCN(c2nnc(-n3c(C)ccc3C)s2)C1 (configuration not stated),.,.,.,.,0%,.
CNc1nc(Nc2ccc(C)c(Cl)c2)c2cnn(C)c2n1,?,-24%,-26,i,-1%,-26%
CCC(CN)CC(C)CCNCC(O)CNCC(C)CC(CC)CN (configuration not stated),.,.,.,i,.,.
COc1ccc(-c2cn3nc(N4CCCC(C(=O)Nc5ccccc5OC)C4)sc3n2)cc1 (configuration not stated),.,.,.,.,3%,.
Cc1ccccc1C(=O)Nc1ccccc1-c1nnn(CC(=O)Nc2ccc3c(c2)OCCO3)n1,23µM*,14%,32,?,6%[38.3 µM],-13%
CC1(C(=O)NS(=O)(=O)c2cccc(C#N)c2)CCN1C(=O)Cc1ccccc1 (configuration not stated),.,.,14,i,0%,7%
O=[N+]([O-])c1ccc(-c2nc(Nc3cccc(O)c3)c3ccccc3n2)cc1,?,2%,-70*,.,10%,.
COc1ccc(-c2ccc(CCC(=O)O)n2CC(=O)Nc2cccc(Cl)c2C)cc1,.,.,.,i,0%,4%
NC(=O)C1CCCNC1 (configuration not stated),-5%,-5%,-57*,i,0%,4%
Cc1csc(NC(=O)/C=C/c2ccc3c(c2)OCO3)n1,18µM*,1%,-11,i,21%,53%
O=C(COc1ccc(F)cc1)c1ccc2c(c1)CCCC2,10µM*,1%,0,i,0%,73%
CN(c1ccccc1)c1nc(N)c([N+](=O)[O-])c(N2CCCCC2)n1,0%,-14%,0,i,0%,.
Cc1[nH]c2ccccc2c1CCN(Cc1cccnc1)C(=S)Nc1ccc(F)cc1,5%,-2%,-21,?,3%,-18%
COc1ccc2c(c1)[nH]c1c(N3CCSCC3)ncnc12,?,-6%,.,i,-1%,?
SMILES,MCF10A rerep,SW480 rerep,IL1B secr inh,S2 tox,PINK1 modulator,ATXN2 expr inh
CC1(C)CC(=O)C2=C(C1)NC(SCC(=O)Nc1ccccc1)=C(C#N)C21CCCCC1,26%,1%,?,i,?,-1%
CCCCN(CC)Cc1ccc(CNC(=S)Nc2ccc(C)cc2Cl)o1,-1%,?,-62*,i,0%,?
Cc1c(C(=O)N(CCO)Cc2ccccc2)oc2c(F)cccc12,0.73µM*,-66%,15,i,1%,48%
O=C(Nc1cc(Cl)cc(Cl)c1)c1ccc(F)c(S(=O)(=O)N2CCN(c3ccccc3F)CC2)c1,.,.,.,.,2%,.
Cc1ccc(Cl)cc1N1C(=O)CC(Sc2ncccn2)C1=O (configuration not stated),?,?,-12,i,3%,.
CCC(C)NCCOCCSc1ccc(Cl)cc1 (configuration not stated),12%,1%,-52*,i,-2%,-25%
CCOc1ccc(NC(=O)c2cc3cc(C)ccc3n2C)cc1,.,.,.,?,1%,6%
COC(=O)c1sc2nc3c(c(-c4cccs4)c2c1N)CCCC3,9.2µM*,18µM*,-1,.,0%,-1%
O=C(Nc1ccc(OC(F)(F)F)cc1)C1CCN(S(=O)(=O)c2ccc3[nH]c(=O)ccc3c2)CC1,.,.,.,i,-1%,9%
O=C(CCl)N1c2ccccc2OCC1c1ccccc1 (configuration not stated),106%,?,-94*,?,-2%,-3%
CC[N+](C)(C)CC/C=C1/c2ccccc2Sc2ccc(Cl)cc21,-22%,-9%,.,i,0%,-22%
CCCc1nn2c(=O)cc(COC(=O)c3ccc(NC(=O)c4cccs4)cc3)nc2s1,.,.,.,.,1%,.
COc1ccc(/C=C/C(=O)NCC(=O)N/N=C/c2cc(Br)ccc2OCc2ccccc2)cc1,6%,-4%,33,16µM*,6%,-33%
c1ccc(-c2csc3ncnc(NCC4COc5ccccc5O4)c23)cc1 (configuration not stated),26µM*,2%,-4,?,4%,?
CN(C)CC1CC/C(=C\c2ccc(O)cc2)C1=O (configuration not stated),3.3µM*,10µM*,-113*,.,-2%,?
O=C(Cc1cccs1)Nc1ccccc1-c1nc2ccccc2[nH]1,13µM*,12µM*,-5,i,8%,-12%
Cc1ccc(Cl)cc1NC(=O)C(=O)NCC(c1cccnc1)N1CCc2ccccc21 (configuration not stated),.,.,.,.,0%,.
N=c1c(C(=O)NC2CCCC2)cc2c(=O)n3ccccc3nc2n1CCN1CCOCC1,?,2.8µM*,5,i,-1%,-18%
COc1ccc(Br)cc1CN1CCCC(C(=O)N2CCCCC2)C1 (configuration not stated),15%,2%,-3,i,-4%,-24%

# From PubChem
